Screening data from PubChem.
iPSC survival up – hiPSC single-cell survival enhancement; ATPlite luminescence; 100% = ROCK inhibitor wells, 0% = DMSO; survival enhancement, % at 20 µM; 360,000 tested, 0.044% active; AID 602274; in the data active means survival enhancement above about 18%;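 further: cells exposed to compounds for 16 hours before the ATP read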
Myeloid diff 2 – promotes myeloid progenitor differentiation; ER-HoxA9 myeloid progenitors, lysozyme-GFP differentiation, flow cytometry; calls only at 10 µM; 360,000 tested, 1% active; AID 624256;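 active means normalized GFP-positive differentiation at or above the plate's own cutoff, the solvent-only control mean plus 3 SD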;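 further: cells exposed to compound for four days before flow analysis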
MIN6 prolif – induces beta-cell replication in MIN6 cells | MIN6 cells proliferation, ATPlite luminescence, 48 h; cells starved in 0.2% serum; 100% = growth in 10% serum | proliferation, % at 10 µM | 330,000 tested, 0.29% active | AID 2380;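 active means compounds whose signal lies at least 3.5 SD above the mean of all wells on their plate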;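 further: 0% = DMSO-treated cells in low-serum medium and 100% = 10% serum control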
ABCB6 inh 2 – human ABCB6 transporter inhibition. K562-ABCB6 porphyrin accumulation, flow cytometry, 1 h; active compounds read low. fluorescence ratio to DMSO, % at 10 µM. 360,000 tested, 0.19% active;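 active means fluorescence ratio to DMSO below 75%, the collection mean minus 3 SD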;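 further: signal is porphyrin accumulated inside mitochondria; 100% equals median channel fluorescence of DMSO control wells; lower ratio means ABCB6 inhibition with less porphyrin fluorescence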
Cardio protect – modulators protecting cardiomyocytes from myocardial damage. 360,000 tested, 0.63% active. H9c2 cardiomyocytes, H2O2 injury protection, ATPLite, 2 h. AID 588492. protection from H2O2 cell death, % at 20 µM;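 active means compounds giving at least 50% protection of heart cells from peroxide-induced death in the single-dose screen, raw or plate-pattern-corrected value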;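 further: 0% = DMSO wells with peroxide and 100% = DMSO wells without peroxide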
Myeloid diff CP1 – promotes myeloid progenitor differentiation; shares compounds with Myeloid diff 2; ER-HoxA9 myeloid progenitors, GFP/Mac1 double-positive flow; calls only; 2,300 tested, 2% active; AID 651706;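 active means share of green or green-and-red cells above 9 and 9% in run 1 or 4 and 3% in run 2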
GFP autofluor – counter-screen for myeloid differentiation promoters: compound fluorescence; fluorescence response, % (no concentration beside the values); AID 651707; shares compounds with Myeloid diff 2; ER-HoxA9 myeloid progenitors, no estrogen, GFP autofluorescence flow cytometry; vehicle wells 0%, positive control 100%; 2,300 tested, 7.4% active;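 active means over 5% cells positive for green fluorescent reporter, or over 2% positive for both it and APC stain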;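 further: range taken on the double positive population between DMSO and positive control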
* hit, by the source's call; i = inactive; . = no result given; + = active, no number. Rows were chosen to be rich in hits. Some 2.2% of all compounds tested hit in one or more screens of this group.

SMILES | iPSC survival up | Myeloid diff 2 | MIN6 prolif | ABCB6 inh 2 | Cardio protect | Myeloid diff CP1 | GFP autofluor
CCOC(=O)C1CCCN(Cc2nc(Cc3ccccc3Cl)no2)C1 (configuration not stated) | 4 | i | -1 | 93 | 10 | . | .
COc1ccc([C@H]2C[C@@H](n3cc(COC(=O)c4ccccc4)nn3)[C@H](O)CN2C(=O)C2CCCCC2)cc1 | -2 | i | . | 104 | 2 | . | .
O=C(NNc1cc(Cl)cc(Cl)c1)c1cccs1 | 0 | i | -3 | 97 | -1 | . | .
Cc1nn(-c2ccccc2)c(Cl)c1C(=O)NNC(=O)c1ccncc1 | 0 | i | 1 | 92 | 4 | . | .
CCN1CCN(c2ccc(S(=O)(=O)N3CCCCC3)cc2NC(=O)c2ccc([N+](=O)[O-])s2)CC1 | 0 | + | -6 | 97 | -7 | i | 0
Cc1ccc(CCNC(=O)CCS(=O)(=O)c2ccc(Br)cc2)cc1 | 0 | i | -3 | 94 | 10 | . | .
COc1ccccc1N1CCN(C(=O)C(C)NC(=O)c2ccco2)CC1 (configuration not stated) | 0 | i | -3 | 97 | 0 | . | .
CC1CCc2sc(C(=O)NN=C3CCCC3)cc2C1 (configuration not stated) | 1 | + | . | 101 | 10 | i | 0
Cc1cccc(NS(=O)(=O)c2ccc(C)c(C(=O)NC3CCN(Cc4ccccc4)CC3)c2)c1 | 0 | + | . | 101 | -10 | i | 0
CCOc1ccccc1CNc1nnnn1C | 0 | i | -1 | 97 | 2 | . | .
CC(=O)c1c(O)cc(=O)n(-c2ccccc2)c1-c1ccc(C)cc1 | -2 | i | -3 | 96 | 4 | i | 0
C[C@@H]1O[C@H](C2CCCC2)CC2=C1C(=O)OC(C)(C)O2 | 0 | i | . | 98 | . | . | .
COc1cccc(NC(=O)N2CCCC2C(=O)NCc2ccco2)c1 (configuration not stated) | 0 | i | -3 | 104 | -1 | . | .
CSc1ccc(OC2(C)CCN(Cc3ccccc3)C2)cc1 (configuration not stated) | 3 | i | . | 89 | -11 | . | .
CC(C)N(Cc1cc2ccccc2[nH]c1=O)C(=O)C1CCCCC1 | -4 | i | -1 | 109 | 4 | i | 0
CC(C)c1ccc(NC(=O)C2Cc3c(-c4cccc(F)c4)ccnc3O2)cc1 (configuration not stated) | 2 | i | . | 97 | -15 | . | .
Cc1cc(C(=O)NC2CCCc3c2cnn3-c2cccc(C)c2C)n(C)n1 (configuration not stated) | 0 | + | -7 | 100 | -16 | i | 0
C=C(C)[C@@H]1C2=CC(C(=O)OC)=C(C[C@H](C(=C)C)[C@H]3O[C@H]3C3=C[C@H]1OC3=O)O2 | -4 | i | . | 101 | -8 | i | 0
CN(CCC#N)c1ccc(/C=C(\C#N)c2ccccn2)cc1 | -3 | i | -4 | 96 | -8 | . | .
c1cc2c(cc1CN1CCN(C3CCCCCC3)CC1)OCO2 | 0 | i | -1 | 92 | -2 | . | .
C=Cn1cc[n+](CC(=O)c2ccc(OC)cc2)c1 | -1 | + | -1 | 94 | 3 | i | 1
Cc1cccc(N2CCN(C(=S)NCCc3ccccc3)CC2)c1C | -1 | + | 0 | 100 | -8 | i | 0
CCOC(=O)N1CCN(C(=O)c2cc3c(-c4cccc(OC)c4)nn(C)c3s2)CC1 | 0 | i | 4 | 109 | -4 | . | .
COCCOc1ccc(C(F)(F)F)cc1N | 1 | i | 2 | 98 | 9 | . | .
CC(C)N1CCN(Cc2nc3ccccc3s2)CC1CCO (configuration not stated) | 2 | i | -3 | 99 | 10 | . | .
SMILES | iPSC survival up | Myeloid diff 2 | MIN6 prolif | ABCB6 inh 2 | Cardio protect | Myeloid diff CP1 | GFP autofluor
Oc1ccc(C2C[C@H]3CC[C@@H]2C3)cc1O (some centres not stated) | 0 | i | -6 | 96 | 31 | . | .
O=S(=O)(c1cccc(-c2nnc(SCc3ccc(Cl)cc3)o2)c1)N1CCCCC1 | 0 | + | -2 | 99 | -10 | i | 19*
CCCCn1c(-c2ccc(C(C)(C)C)cc2)nc2cc3[nH]c(=O)c(C(C)C)nc3cc21 | 2 | + | -8 | 104 | -23 | i | 2
Cn1ccc2c(-c3ccc(C(C)(C)C)cc3)cc3c(c21)C1CCC3O1 (configuration not stated) | -2 | + | . | 104 | -7 | + | 0
CCn1c(SCC(N)=O)nc2c(c1=O)C1(CCCC1)Cc1ccccc1-2 | -3 | i | -2 | 103 | -6 | . | .
CCc1ccc(S(=O)(=O)/N=C2\C=CC(=O)c3ccccc32)cc1 | . | . | -6 | . | . | . | .
COc1cccc(-c2csc(N3CCN(CC(=O)Nc4ccc5c(c4)OCO5)CC3)n2)c1 | 2 | i | -5 | 91 | -7 | i | 0
Cc1ccc(C(=O)O)cc1NC(=O)c1cccs1 | -2 | i | -2 | 100 | 2 | . | .
COc1ccc(CC(=O)NC2CCN(CC(=O)N3CCCc4ccccc43)CC2)cc1OC | 0 | i | 2 | 86 | -3 | i | 0
O=C(CC1SCCNC1=O)Nc1cccc(C(F)(F)F)c1 (configuration not stated) | -2 | + | -4 | 101 | 5 | i | 0
NC(=O)C1CCN(C(=O)C(=O)c2cn(CC(=O)N3CCCCCC3)c3ccccc23)CC1 | 0 | i | 0 | 110 | 2 | . | .
c1ccc(NC2=Nc3ccccc3CC2)cc1 | 1 | + | 0 | 108 | 0 | i | 0
c1ccc(OCCNc2ccn3nc(-c4ccccc4)cc3n2)cc1 | 2 | i | . | 101 | -2 | . | .
Cc1cccc(-n2c(C)cc(C(=O)NC3CCCCC3)c2C)c1 | -2 | i | -4 | 94 | -1 | . | .
O=C(c1cc2c(s1)-c1ccccc1OC2)N1CCCC1 | -1 | i | -3 | 102 | -22 | i | 0
Cc1ccc2[nH]c(CCN(C)C)c(CN3CCOCC3)c2c1 | 0 | i | -7 | 98 | 10 | i | 0
